# Assay results: the supplement of paper PMC10849652
# Targets with a hit are over-represented here; the source holds about 7,900 in all. About 0.6% of all pairs of compound and target were hits. A number with no mark means an inactive call.
# Assays:
# Assay in all cases: log2 fold change, soluble protein after heating vs DMSO (PISA); higher = thermal stabilisation; K562 cells, 10 uM, 30 min; active = over 0.2 and 3.5 SD of the protein, either way, in both replicates (recomputed)
# [1] = compound: COC1=CC=C(C=C1)CN2C=CC3=C2C=C(C=C3)C(=O)NO
# In short: (§1)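 Quantification of soluble protein used TMTpro 16plex LC-MS/MS, with channel sums equalised. Samples were the supernatant after 21,000xg for 90 min of pooled aliquots from K562 cells (2×10^6 cells/mL) treated with 10 μM compound for 30 min, heated for 3 min over 48°C-58°C, and extracted in PBS with 0.5% NP-40 at 4°C. Values, from duplicates, describe thermal stability against control samples on a log2 fold-change scale.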
# [2] = compound: CON(C)C(=O)N1N=C(c2cc(F)ccc2F)S[C@@]1(CCCN)c1ccccc1 [filanesib]
# In short: as §1
# [3] = compound: CO[C@H]1C[C@@H]2CC[C@@H](C)[C@@](O)(O2)C(=O)C(=O)N2CCCC[C@H]2C(=O)O[C@H]([C@H](C)C[C@@H]2CC[C@H](n3cnnn3)[C@H](OC)C2)CC(=O)[C@H](C)/C=C(\C)[C@@H](O)[C@@H](OC)C(=O)[C@H](C)C[C@H](C)/C=C/C=C/C=C/1C [zotarolimus]
# In short: as §1
# [4] = compound: COc1cc(C(=O)O)ccc1NC(=O)[C@@H]1N[C@@H](CC(C)(C)C)[C@](C#N)(c2ccc(Cl)cc2F)[C@H]1c1cccc(Cl)c1F [idasanutlin]
# In short: as §1
# [5] = compound: COc1cc(Nc2ncc3c(n2)-c2ccc(Cl)cc2C(c2c(F)cccc2OC)=NC3)ccc1C(=O)O [alisertib]
# In short: as §1
# [6] = compound: COc1cc2nc(-c3cc(F)ccc3O)nc(N[C@@H]3CNC[C@H]3C(C)(C)O)c2cc1OC
# In short: as §1
# [7] = compound: COc1cc2ncnc(Nc3ccc(F)c(Cl)c3)c2cc1OCCCN1CCOCC1 [gefitinib]
# In short: as §1
# [8] = compound: COc1cccc2cc(-c3nc([C@H]4CC[C@H](C(=O)O)CC4)n4ncnc(N)c34)[nH]c12
# In short: as §1
# [9] = compound: CS(=O)(=O)CCNCc1ccc(-c2ccc3ncnc(Nc4ccc(OCc5cccc(F)c5)c(Cl)c4)c3c2)o1 [lapatinib]
# In short: as §1
# [10] = compound: CS(=O)(=O)N1CCN(Cc2cc3nc(-c4cccc5[nH]ncc45)nc(N4CCOCC4)c3s2)CC1 [pictilisib]
# In short: as §1
# Sequence of UniProt P27694 (P27694 whole entry, looked up): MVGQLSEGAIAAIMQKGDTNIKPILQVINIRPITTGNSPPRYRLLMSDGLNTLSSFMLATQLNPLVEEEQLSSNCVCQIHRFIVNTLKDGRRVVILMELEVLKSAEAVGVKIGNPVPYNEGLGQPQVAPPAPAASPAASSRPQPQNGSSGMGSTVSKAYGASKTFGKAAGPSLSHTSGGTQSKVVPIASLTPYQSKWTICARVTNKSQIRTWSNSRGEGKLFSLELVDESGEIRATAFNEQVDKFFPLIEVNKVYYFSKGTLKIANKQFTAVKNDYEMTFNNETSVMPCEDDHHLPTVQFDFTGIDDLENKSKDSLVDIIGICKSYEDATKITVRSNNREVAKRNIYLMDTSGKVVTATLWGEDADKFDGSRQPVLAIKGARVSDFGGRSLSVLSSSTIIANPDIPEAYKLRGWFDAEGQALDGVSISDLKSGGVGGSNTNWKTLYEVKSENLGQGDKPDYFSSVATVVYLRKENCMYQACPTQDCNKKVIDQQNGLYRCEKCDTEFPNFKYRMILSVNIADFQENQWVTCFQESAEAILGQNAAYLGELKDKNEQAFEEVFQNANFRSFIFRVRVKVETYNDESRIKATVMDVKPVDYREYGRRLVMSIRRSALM
# Sequence of UniProt O43665 (O43665 whole entry, looked up): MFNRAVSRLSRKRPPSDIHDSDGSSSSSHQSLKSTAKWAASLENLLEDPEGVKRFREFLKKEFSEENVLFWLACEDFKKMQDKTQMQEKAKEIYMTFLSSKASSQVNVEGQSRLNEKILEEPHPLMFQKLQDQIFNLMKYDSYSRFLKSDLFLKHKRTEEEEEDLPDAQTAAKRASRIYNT
# Sequence of UniProt Q8TD22 (Q8TD22 whole entry, looked up): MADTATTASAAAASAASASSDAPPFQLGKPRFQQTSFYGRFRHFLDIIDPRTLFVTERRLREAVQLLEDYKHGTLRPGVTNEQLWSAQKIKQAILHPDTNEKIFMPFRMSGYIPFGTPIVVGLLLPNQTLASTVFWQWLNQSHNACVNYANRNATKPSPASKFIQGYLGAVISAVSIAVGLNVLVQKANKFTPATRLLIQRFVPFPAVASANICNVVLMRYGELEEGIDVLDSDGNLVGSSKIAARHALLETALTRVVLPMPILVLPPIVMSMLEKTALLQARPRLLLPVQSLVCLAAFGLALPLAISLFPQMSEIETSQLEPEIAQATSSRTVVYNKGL
# Sequence of UniProt Q9UKM9 (Q9UKM9 whole entry, looked up): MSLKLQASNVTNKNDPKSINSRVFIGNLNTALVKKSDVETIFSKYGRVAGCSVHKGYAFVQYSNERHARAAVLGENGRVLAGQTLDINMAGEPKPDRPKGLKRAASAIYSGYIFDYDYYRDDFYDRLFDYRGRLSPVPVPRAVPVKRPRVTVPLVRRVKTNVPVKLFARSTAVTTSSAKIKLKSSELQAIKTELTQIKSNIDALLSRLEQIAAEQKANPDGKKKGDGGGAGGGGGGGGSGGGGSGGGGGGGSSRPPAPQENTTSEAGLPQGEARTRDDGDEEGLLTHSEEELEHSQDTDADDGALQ
# Sequence of UniProt P51148 (P51148 whole entry, looked up): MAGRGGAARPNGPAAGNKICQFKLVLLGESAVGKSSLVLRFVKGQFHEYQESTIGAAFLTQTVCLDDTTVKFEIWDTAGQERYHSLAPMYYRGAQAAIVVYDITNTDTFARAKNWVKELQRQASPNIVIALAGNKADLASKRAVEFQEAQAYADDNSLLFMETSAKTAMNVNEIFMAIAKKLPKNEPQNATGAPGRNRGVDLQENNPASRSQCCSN
# Sequence of UniProt Q14151 (Q14151 whole entry, looked up): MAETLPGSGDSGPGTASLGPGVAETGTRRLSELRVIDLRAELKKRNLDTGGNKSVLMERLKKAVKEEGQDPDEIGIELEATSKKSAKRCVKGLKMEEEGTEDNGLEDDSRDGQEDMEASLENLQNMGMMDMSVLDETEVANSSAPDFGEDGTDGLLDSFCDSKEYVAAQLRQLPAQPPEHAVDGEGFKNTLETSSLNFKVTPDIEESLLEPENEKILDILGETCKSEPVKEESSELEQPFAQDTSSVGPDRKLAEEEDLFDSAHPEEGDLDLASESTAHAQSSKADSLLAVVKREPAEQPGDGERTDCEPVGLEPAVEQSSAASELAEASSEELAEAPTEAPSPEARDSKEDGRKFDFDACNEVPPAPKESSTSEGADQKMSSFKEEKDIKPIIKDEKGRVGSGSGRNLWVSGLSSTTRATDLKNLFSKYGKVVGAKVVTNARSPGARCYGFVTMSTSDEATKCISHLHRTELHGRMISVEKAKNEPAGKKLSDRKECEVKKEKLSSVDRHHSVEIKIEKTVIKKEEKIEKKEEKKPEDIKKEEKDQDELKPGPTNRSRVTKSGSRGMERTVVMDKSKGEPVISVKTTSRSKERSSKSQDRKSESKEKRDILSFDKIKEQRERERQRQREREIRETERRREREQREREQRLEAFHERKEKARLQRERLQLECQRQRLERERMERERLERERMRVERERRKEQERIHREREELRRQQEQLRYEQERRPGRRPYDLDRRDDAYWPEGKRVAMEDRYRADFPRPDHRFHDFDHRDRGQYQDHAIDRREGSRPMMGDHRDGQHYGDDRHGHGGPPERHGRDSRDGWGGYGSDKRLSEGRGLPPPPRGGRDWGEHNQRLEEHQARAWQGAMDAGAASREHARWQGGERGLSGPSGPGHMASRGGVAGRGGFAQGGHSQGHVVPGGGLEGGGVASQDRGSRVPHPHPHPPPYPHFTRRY
# Sequence of UniProt Q9UPN6 (Q9UPN6 whole entry, looked up): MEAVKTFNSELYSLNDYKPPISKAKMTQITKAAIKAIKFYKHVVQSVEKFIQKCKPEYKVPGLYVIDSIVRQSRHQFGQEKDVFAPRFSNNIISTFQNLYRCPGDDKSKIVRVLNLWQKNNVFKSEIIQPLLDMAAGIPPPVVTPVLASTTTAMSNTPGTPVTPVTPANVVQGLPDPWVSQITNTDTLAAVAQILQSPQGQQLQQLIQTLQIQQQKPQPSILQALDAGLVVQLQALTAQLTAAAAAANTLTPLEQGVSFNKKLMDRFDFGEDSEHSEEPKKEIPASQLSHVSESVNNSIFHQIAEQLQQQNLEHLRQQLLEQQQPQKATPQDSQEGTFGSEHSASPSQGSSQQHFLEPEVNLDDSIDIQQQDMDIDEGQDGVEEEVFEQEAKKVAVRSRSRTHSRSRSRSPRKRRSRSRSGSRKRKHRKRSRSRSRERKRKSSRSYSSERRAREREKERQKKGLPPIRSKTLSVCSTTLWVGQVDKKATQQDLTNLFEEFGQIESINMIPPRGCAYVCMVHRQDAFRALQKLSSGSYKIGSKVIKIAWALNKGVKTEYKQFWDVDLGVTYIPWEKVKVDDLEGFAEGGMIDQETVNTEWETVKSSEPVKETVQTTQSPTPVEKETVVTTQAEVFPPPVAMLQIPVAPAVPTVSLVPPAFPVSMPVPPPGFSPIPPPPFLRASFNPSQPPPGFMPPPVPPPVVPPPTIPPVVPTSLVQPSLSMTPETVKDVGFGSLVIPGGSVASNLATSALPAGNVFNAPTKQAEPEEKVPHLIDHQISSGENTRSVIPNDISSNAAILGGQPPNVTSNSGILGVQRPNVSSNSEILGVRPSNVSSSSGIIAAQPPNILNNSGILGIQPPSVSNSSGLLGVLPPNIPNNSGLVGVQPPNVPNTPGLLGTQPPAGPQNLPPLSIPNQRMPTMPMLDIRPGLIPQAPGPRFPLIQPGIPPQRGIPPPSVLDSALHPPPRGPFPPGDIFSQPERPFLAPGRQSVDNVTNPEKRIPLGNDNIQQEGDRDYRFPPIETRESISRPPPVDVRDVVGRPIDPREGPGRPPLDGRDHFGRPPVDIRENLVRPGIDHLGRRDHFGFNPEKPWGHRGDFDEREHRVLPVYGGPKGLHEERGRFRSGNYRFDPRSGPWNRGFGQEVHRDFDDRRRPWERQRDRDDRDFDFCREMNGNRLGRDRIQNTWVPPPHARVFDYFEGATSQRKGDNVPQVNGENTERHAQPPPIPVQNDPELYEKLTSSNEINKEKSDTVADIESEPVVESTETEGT
# Sequence of UniProt Q96T51 (Q96T51 whole entry, looked up): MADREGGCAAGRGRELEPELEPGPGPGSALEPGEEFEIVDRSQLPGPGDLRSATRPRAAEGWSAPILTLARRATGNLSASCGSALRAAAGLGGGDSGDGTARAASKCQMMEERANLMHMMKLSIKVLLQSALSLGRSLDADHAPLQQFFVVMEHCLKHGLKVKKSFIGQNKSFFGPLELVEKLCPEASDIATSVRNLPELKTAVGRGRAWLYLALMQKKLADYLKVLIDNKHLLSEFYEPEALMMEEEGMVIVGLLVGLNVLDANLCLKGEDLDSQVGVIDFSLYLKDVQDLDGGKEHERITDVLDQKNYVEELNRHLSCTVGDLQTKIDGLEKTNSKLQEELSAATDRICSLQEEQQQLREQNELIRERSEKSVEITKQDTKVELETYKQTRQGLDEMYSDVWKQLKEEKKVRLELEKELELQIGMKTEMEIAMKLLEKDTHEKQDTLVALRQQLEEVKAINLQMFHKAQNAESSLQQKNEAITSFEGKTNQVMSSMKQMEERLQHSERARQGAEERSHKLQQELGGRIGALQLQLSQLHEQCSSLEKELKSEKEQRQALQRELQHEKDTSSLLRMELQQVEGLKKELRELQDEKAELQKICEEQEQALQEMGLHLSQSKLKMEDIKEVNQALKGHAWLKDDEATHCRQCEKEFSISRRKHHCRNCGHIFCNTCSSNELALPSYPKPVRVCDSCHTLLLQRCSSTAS
# Sequence of UniProt Q9BWF3 (Q9BWF3 whole entry, looked up): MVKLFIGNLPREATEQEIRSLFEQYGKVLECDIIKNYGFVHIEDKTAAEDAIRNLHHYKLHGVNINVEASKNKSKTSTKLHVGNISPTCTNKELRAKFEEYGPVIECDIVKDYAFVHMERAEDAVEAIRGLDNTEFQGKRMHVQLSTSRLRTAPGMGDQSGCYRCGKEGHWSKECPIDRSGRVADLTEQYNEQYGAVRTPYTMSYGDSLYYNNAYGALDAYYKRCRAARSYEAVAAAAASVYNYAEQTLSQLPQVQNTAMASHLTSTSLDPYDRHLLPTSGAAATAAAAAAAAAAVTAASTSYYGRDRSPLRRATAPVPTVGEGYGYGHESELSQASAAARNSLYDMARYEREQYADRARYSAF
Target,log2 fold change [1],log2 fold change [2],log2 fold change [3],log2 fold change [4],log2 fold change [5],log2 fold change [6],log2 fold change [7],log2 fold change [8],log2 fold change [9],log2 fold change [10]
SAMSN1 isoform 3 (UniProt Q9NSI8),0.013,-0.021,0.034,-0.026,0.007,-0.001,0.007,-0.029,-0.009,-0.001
RBM4 (UniProt Q9BWF3),-0.071,0.065,0.035,0.051,0.038,-0.036,-0.04,-0.038,0.024,0.005
RPS3 (UniProt P23396),-0.093,0.102,-0.023,0.055,-0.05,-0.027,-0.056,-0.149,0.053,-0.059
RBM27 (UniProt Q9P2N5),-0.025,0.094,0.027,0.075,0.02,-0.058,0.057,0.018,0.051,-0.08
ROCK1 (UniProt Q13464),0.037,-0.028,0.003,-0.005,0.067,0.246 (active),-0.012,-0.005,0.012,-0.012
RAC1 (UniProt P63000),0.474 (active),-0.118,0.044,0.003,-0.066,0.02,0.039,0.006,0.004,-0.094
SAFB2 (UniProt Q14151),-0.044,0.409 (active),0.017,0.085,-0.045,-0.046,0,-0.037,0.048,-0.032
RNF2 (UniProt Q99496),-0.104,0.023,0,-0.01,-0.105,-0.04,0.106,0.039,0.011,0.099
RPS3A (UniProt P61247),-0.112,0.117,0.006,0.069,-0.052,-0.009,-0.06,-0.152,0.053,-0.078
RSPRY1 (UniProt Q96DX4),-0.065,0.01,-0.01,-0.061,-0.051,-0.006,0.048,0.031,0.046,0.054
RTF2 (UniProt Q9BY42),-0.021,0.09,0.03,0.066,0.024,0.036,0.049,0,0.026,-0.027
SFXN5 (UniProt Q8TD22),-0.104,-0.007,0.025,-0.172,0.027,-0.019,-0.013,0.035,0.017,0.061
SH2D1B (UniProt O14796),0.129,0.086,-0.037,0.117,-0.075,0.072,-0.078,0.236,0.053,-0.004
RBM6 (UniProt P78332),0.044,-0.067,0.064,0.101,-0.431,-0.02,-0.007,0.005,0.121,-0.044
RPS5 (UniProt P46782),0.004,0.089,0.011,0.094,-0.11,-0.056,-0.052,-0.126,0.081,-0.099
RALY (UniProt Q9UKM9),-0.038,0.216,0.055,0.72 (active),0.041,-0.152,-0.099,-0.148,0.22,-0.02
RNF187 (UniProt Q5TA31),0.028,0.003,-0.006,-0.032,-0.104,0.047,-0.012,-0.053,-0.07,-0.037
ROCK2 (UniProt O75116),-0.009,-0.006,0.023,0,0.072,0.135,0.045,-0.038,-0.029,0.071
SCAF11 (UniProt Q99590),0.365,0.141,-0.029,0.054,-0.1,-0.028,-0.013,-0.071,0.156,-0.382
SCAF8 isoform 2 (UniProt Q9UPN6),0.026,0.002,0.022,-0.003,-0.027,0.048,0.058,0.015,-0.007,-0.055
RPA1 (UniProt P27694),0.053,-0.006,0.018,-0.042,0.027,0.049,-0.001,-0.133,0.006,-0.088
SEC23IP (UniProt Q9Y6Y8),-0.006,0,-0.002,0.016,0,-0.065,0.009,-0.096,0.035,-0.006
RAB5C isoform 2 (UniProt P51148),-0.002,-0.053,-0.015,-0.055,-0.095,0.015,0.013,0.038,-0.027,-0.017
RNF220 (UniProt Q5VTB9),-0.004,0.108,0.062,-0.006,-0.062,0.047,-0.032,0.002,-0.006,0.068
SESN2 (UniProt P58004),0.013,-0.174,0.099,-0.107,-0.005,-0.112,0.08,-0.085,0.25,0.167
RPS6KA2 isoform 2 (UniProt Q15349),-0.023,-0.006,0.016,-0.033,-0.052,-0.259,-0.078,0.001,-0.011,-0.106
RUFY1 (UniProt Q96T51),-0.015,0.005,0.056,-0.049,0.047,0.02,-0.004,-0.053,-0.035,-0.009
RGS10 (UniProt O43665),-0.023,-0.081,0.115,0.086,-0.053,0.003,0.056,-0.014,0.029,-0.028
RNF14 (UniProt Q9UBS8),0.034,-0.093,0.018,0.043,-0.035,-0.038,0.003,-0.048,0.006,0.045
